Reference: PubChem BioAssay (NCATS)
Records with an inconclusive call do not appear. Entries that show only a call come without a potency. The source made the active and inactive calls. Calls follow the shape of the dose curve; as a rule, active = well fitted curve in the direction sought with a large enough effect; inconclusive = small, poorly fitted or top-dose-only effect, or another doubt; inactive = no such curve, though single readings can be large; an effect the other way counts as inactive or inconclusive.

What was measured:
[1] = target: Aldehyde dehydrogenase, mitochondrial (Homo sapiens) (UniProt P05091); assay: qHTS for Inhibitors of the Aldehyde Dehydrogenase Family (ALDH2) Primary screen (AID 2061308); also: nearly all actives have a fitted effect of over 55% in size
[2] = target: Retinaldehyde dehydrogenase 3 (Homo sapiens) (UniProt P47895); assay: qHTS for Inhibitors of the Aldehyde Dehydrogenase Family (ALDH1A3) Confirmatory screens (AID 2061311); also: potency is read from the fitted curve at half-maximal effect; nearly all actives have a fitted effect of over 60% in size
[3] = target: Retinal dehydrogenase 2 (Homo sapiens) (UniProt O94788); assay: qHTS for Inhibitors of the Aldehyde Dehydrogenase Family (ALDH1A2) Confirmation screens (AID 2061314); also: potency is read from the fitted curve at half-maximal effect; nearly all actives have a fitted effect of over 65% in size
[4] = target: Retinaldehyde dehydrogenase 3 (Homo sapiens) (UniProt P47895); assay: qHTS for Inhibitors of the Aldehyde Dehydrogenase Family (ALDH1A3) Primary screen (AID 2061315)

In the case of COc1cccc(Nc2ccc(N3CCN(C(C)=O)CC3)cc2)c1OC, the Potency [1] is reported as “inactive”.

Cc1ccc(C2Nc3cccc4cccc(c34)N2)s1 was tested, and the Potency [1] was “inactive”.

In the case of N#Cc1ccc(-c2nc3ccccc3s2)cc1, the Potency [1] is reported as “inactive”.

With CN1CCN(c2ccc(-c3cc(O)c4ncccc4c3)cc2)CC1 the Potency [1] was “inactive”.

For CCC(=O)NC(c1ccco1)c1cc(Cl)c2ccccc2c1O (stereo unspecified), the Potency [1] was “inactive”.

Cc1ccc(-c2ccc(CNc3nc(-c4ccccc4C(C)C)nc4ccsc34)cc2)cn1 was tested, and the Potency [1] was “inactive”.

In the case of O=C(O)c1cccc(-c2noc(-c3ccc(Cl)cc3)n2)c1, the Potency [1] is reported as “inactive”.

FC(F)(F)c1ccccc1-c1nc(NCc2ccc(-c3cccc4ccccc34)cc2)c2ccccc2n1 was tested, and the Potency [1] was “inactive”.

In the case of C/C(=C\c1ccc(F)cc1)C1Nc2cccc3cccc(c23)N1, the Potency [1] is reported as “inactive”.

In the case of OC/C=C/c1ccc(O[C@@H]2O[C@H](CO)[C@@H](O)[C@H](O)[C@H]2O)cc1, the Potency [1] is reported as “inactive”.

With CC(C)c1ccccc1-c1nccc(NCc2ccc(-c3cccnc3)cc2)n1 the Potency [1] was “inactive”.

For O=C(O)c1ccc(-c2noc(-c3ccc(F)cc3)n2)cc1, the Potency [1] was “inactive”.

O=C(O)c1ccc(Cc2c(-c3cccc(-c4ccccc4)c3)[nH]n(-c3nc(C(=O)O)cs3)c2=O)cc1 was tested, and the Potency [1] was “inactive”.

With Cc1ccc(C)c(SC2=NS(=O)(=O)c3cc(C(=O)NCc4ccccc4)ccc32)c1 the Potency [1] was “inactive”.

For CC(C)(C)OC(=O)N1CCN(c2ccc(NCc3ccc4c(c3)OCO4)cc2)CC1, the Potency [1] was “inactive”.

O=C(Nc1nnc(-c2ccncc2)s1)Nc1ccc(Cl)c2ccccc12 was tested, and the Potency [1] was “inactive”.

In the case of CCC(=O)NC(c1cc(Cl)c2ccccc2c1O)C1CC1 (stereo unspecified), the Potency [1] is reported as “inactive”.

CN(C)CCN(Cc1ccc(-c2ccc(CNCCc3ccccc3)cc2)cc1)C(=O)CCC1CCCC1 was tested, and the Potency [1] was “inactive”.

Cc1ccc(-c2ccc(=O)n(CC(=O)NCCCc3ccco3)n2)cc1 was tested, and the Potency [1] was “inactive”.

For COc1ccccc1-c1nc(-c2cccc(C(=O)O)c2)no1, the Potency [1] was “inactive”.

With FC(F)(F)c1ccccc1-c1nc(NCc2ccc(-c3cccnc3)cc2)c2sccc2n1 the Potency [1] was “inactive”.

For NC(Cc1c[nH]c2ccc(O)cc12)C(=O)O (stereo unspecified), the Potency [1] was “inactive”.

With C=C1C(=O)OC2/C=C(\CO)CC/C=C(\C=O)C(O)C(OC(=O)C(C)CC)C12 (stereo unspecified) the Potency [1] was “inactive”.

In the case of O=C1c2ccccc2C(=O)N1c1cccc2cccnc12, the Potency [1] is reported as “inactive”.

CC(CN1c2ccccc2Sc2ccc(S(=O)(=O)N(C)C)cc21)N(C)C (stereo unspecified) was tested, and the Potency [1] was “inactive”.

With C=C1CC[C@@H]2[C@](C)(CO)[C@H](O[C@@H]3O[C@H](CO)[C@@H](O)[C@H](O)[C@H]3O)CC[C@@]2(C)[C@@H]1C/C=C1/C(=O)OC[C@H]1O the Potency [1] was “inactive”.

CCC(=O)NC(c1ccco1)c1cc(Br)c2cccnc2c1O (stereo unspecified) was tested, and the Potency [1] was “inactive”, the Potency [2] was 12.7 µM (active) and the Potency [3] was 11.3 µM (active). The Potency [4] was “inactive”.

With COc1ccc(C2Nc3cccc4cccc(c34)N2)cc1 the Potency [1] was “inactive”.

With CO[C@H]1c2cc(C(C)C)c(O)c(O)c2[C@@]23CCCC(C)(C)C2[C@@H]1OC3=O (stereo partly specified) the Potency [1] was “inactive”, the Potency [2] was 6.97 µM (active) and the Potency [3] was 6.97 µM (active).

In the case of C=C1/C(=C/C=C2\CCC[C@]3(C)[C@@H]([C@H](C)/C=C/C(=O)C4CC4)CC[C@@H]23)C[C@@H](O)C[C@@H]1O, the Potency [1] is reported as “inactive”.

For COc1ccc(CNc2ccc(N3CCN(C(C)=O)CC3)cc2)cc1OC, the Potency [1] was “inactive”, the Potency [2] was 12.7 µM (active) and the Potency [3] was 12.7 µM (active).

In the case of Cc1ccc(Nc2c(F)cccc2Cl)c(CC(=O)O)c1, the Potency [1] is reported as “inactive”.

CN1CCN(c2ccc(NC(=O)c3cccs3)cn2)CC1 was tested, and the Potency [1] was “inactive”, the Potency [2] was 22.5 µM (active) and the Potency [3] was 12.7 µM (active). The Potency [4] was “inactive”.

In the case of CC(=O)NC(c1cc(Cl)c2ccccc2c1O)C1CC1 (stereo unspecified), the Potency [1] is reported as “inactive”.

For c1cc2c3c(cccc3c1)NC(c1ccc3c(c1)OCO3)N2, the Potency [1] was “inactive”.

With CC(C)(C)OC(=O)N[C@@H](Cc1ccc(O[S+](=O)([O-])c2cccnc2)cc1)C(=O)N1CCN(c2ccccc2)CC1 the Potency [1] was “inactive”, the Potency [2] was 28.3 µM (active) and the Potency [3] was 15.9 µM (active). The Potency [4] was “inactive”.

With CCC(=O)NC(c1cc(Cl)c2ccccc2c1O)C(C)C (stereo unspecified) the Potency [1] was “inactive”, the Potency [2] was 12.7 µM (active) and the Potency [3] was 28.3 µM (active).

With Oc1ccc(/C=C/c2ccccc2)c2cccnc12 the Potency [1] was “inactive” and the Potency [2] was 14.2 µM (active).

In the case of Cc1ccnc(NC(=S)N2CCC(c3cccc(C(F)(F)F)c3)CC2)c1, the Potency [1] is reported as “inactive”.

For COc1ccc(OC)c(NC(=O)c2ccccc2OC(C)=O)c1, the Potency [1] was “inactive”.

For C/C(=C\c1ccc2c(c1)OCO2)C1Nc2cccc3cccc(c23)N1, the Potency [1] was “inactive” and the Potency [2] was 2.83 µM (active).

For CC(=O)NC(c1cc(Cl)c2ccccc2c1O)C(C)C (stereo unspecified), the Potency [1] was “inactive”, the Potency [2] was 8.96 µM (active) and the Potency [3] was 20.1 µM (active).
